# GALK inh: qHTS Assay for Inhibitors of Human Galactokinase (GALK). P51570. Purified GALK, Kinase-Glo residual ATP luminescence. AID 1868, 2009. Potency, µM (top dose mostly 57.5 µM), for the others: at the highest dose activity change, negative = inhibition, most hits filed as inhibitors. hit rate 0.007% among 270,000; note: potency is the fitted concentration of half-maximal effect
# Target sequence (P51570 whole entry, looked up): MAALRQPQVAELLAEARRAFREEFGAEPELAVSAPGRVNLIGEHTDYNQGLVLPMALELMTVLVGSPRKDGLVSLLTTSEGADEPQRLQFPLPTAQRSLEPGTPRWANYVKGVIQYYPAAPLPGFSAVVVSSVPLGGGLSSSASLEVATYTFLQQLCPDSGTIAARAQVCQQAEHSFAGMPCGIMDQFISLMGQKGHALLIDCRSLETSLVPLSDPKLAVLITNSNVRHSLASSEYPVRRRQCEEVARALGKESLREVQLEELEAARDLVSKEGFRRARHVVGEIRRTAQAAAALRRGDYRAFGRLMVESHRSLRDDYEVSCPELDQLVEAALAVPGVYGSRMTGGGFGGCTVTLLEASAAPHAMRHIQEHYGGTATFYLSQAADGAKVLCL
#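 Luminescence from leftover ATP (Ultra-Glo luciferase/luciferin) served as read-out after a 1 h room-temperature reaction of 5 nM GALK with 35 uM ATP and 100 uM galactose.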
# TrxR1 substrate: qHTS Assay for Substrates of Mammalian Selenoprotein Thioredoxin Reductase 1 (TrxR1): qHTS | Thioredoxin reductase 1, cytoplasmic (Rattus norvegicus), O89049 | purified TrxR1 substrate turnover, NADPH consumption readout | Potency, µM (series often up to 114 µM), for inactives: at the highest dose activity change, negative = substrate turnover | hit rate 0.01% among 390,000 | AID 588456, 2011; note: potency is the fitted concentration of half-maximal effect; nearly all actives have a fitted effect of over 50% in size
#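 Rat TrxR1, dispensed at 90 nM, was prereduced with 400 uM NADPH (final) for 5 min at ~22 deg C, then incubated with compound 15 min before 400 uM selenite. A first-read NADPH fluorescence drop versus no-compound background flagged substrates.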
# FBPA coupling cs: qHTS Assay for Inhibitors of Fructose-1,6-bisphosphate Aldolase from Giardia Lamblia: Coupling assay counterscreen; coupling enzyme system counterscreen, AmpLite Red fluorescence; activity change, negative = inhibition, % at 58.2 µM, hits read low; hit rate 0.67% among 290,000; AID 2472, 2010; in the data active = activity change below about -30%
#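 Final compound at 57.5 uM, incubated 10 min at RT with coupling enzyme reagent (glyceraldehyde-3-phosphate), then 20 min with substrate and AmpLite Red detection. Fluorescence read at 525/598 nm; tests interference with the coupling assay, not aldolase inhibition.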
# rTrxR1 inhibitor: qHTS Assay for Inhibitors of Mammalian Selenoprotein Thioredoxin Reductase 1 (TrxR1): qHTS. Potency, µM (top dose mostly 114 µM), for inactives: at the highest dose activity change, negative = inhibition, usual class: inhibitors. Thioredoxin reductase 1, cytoplasmic (Rattus norvegicus), O89049. recombinant rTrxR1, NADPH fluorescence consumption, selenite substrate. hit rate 1% among 390,000; note: potency is the fitted concentration of half-maximal effect; nearly all actives have a fitted effect of over 65% in size
#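 Rat TrxR1 (90 nM in the dispensed reagent) was pre-reduced with 400 uM NADPH for 5 min at room temperature, then incubated with compound for 15 min. After 400 uM selenite was added, NADPH fluorescence (Ex 340/Em 450 nm) was followed for 8 min.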
# USP1 inh: Inhibitors of USP1/UAF1: Primary Screen; recombinant USP1/UAF1, Ub-Rhodamine cleavage fluorescence; Potency, µM (highest dose often 57.1 µM), inactives show at the highest dose activity change, negative = inhibition, hits mostly inhibitors; hit rate 0.23% among 390,000; AID 743255, 2014; note: potency is the fitted concentration of half-maximal effect; nearly all actives have a fitted effect of over 60% in size
#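 High-throughput fluorogenic screen: 1nM USP1/UAF1 complex, Ub-Rho substrate 150nM final, 50mM HEPES pH 7.8 with 0.5mM EDTA, 0.1 mg/ml BSA, 1mM TCEP and 0.01% Tween-20.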
# * marks the source's active call; other numbers are inactive results; i = inactive; ? = inconclusive; . = no result shown; ! = a repeat was not active; [ ] = another dose, or the depositor's remark. A selection: hits, their analogues and other compounds. The true share with any hit is near 1.5%. Unless noted, calls come from the whole dose curve; as a rule, active = well fitted curve in the direction sought with a large enough effect; inconclusive = small, poorly fitted or top-dose-only effect, or another doubt; inactive = no such curve, though single readings can be large; an effect the other way counts as inactive or inconclusive. % is set by controls: 0 for no effect and ±100 for the full control effect.
SMILES,GALK inh,TrxR1 substrate,FBPA coupling cs,rTrxR1 inhibitor,USP1 inh
Clc1ccc(CNc2cc(-c3ccccc3)nc3nncn23)cc1,.,-9.1%,.,-7.6%,-11.5%
O=c1c2ccccc2oc2ccc(-c3ccoc3)cc12,.,13.9%,.,?,.
CCOC(=O)c1cnc(-c2ccccc2)nc1C(F)(F)F,-0.5%,1.8%[57.1 µM],-1.7,13.3%[57.1 µM],-12.5%
COc1ccc(/C=N/NC(=O)CNC(=O)/C=C/c2ccco2)cc1OC,0.0%,1.7%,0.5,31.6µM*,-16.1%
O=C(C1=C(O)C(=O)N(CCN2CCOCC2)C1c1cccs1)c1cc2ccccc2o1 (stereo not given),.,-0.6%,.,56.2µM*,-16.8%
O=C(NC1CCCCC1)C(c1ccncc1)N(Cc1ccc2c(c1)OCO2)C(=O)c1cnsn1 (stereo not given),0.5%,-3.9%[57.1 µM],-46.4*,-17.3%,-15.2%
CCCc1cc(=O)oc2c3c(ccc12)OCN(Cc1ccccc1OC)C3,.,i,.,22.4µM*,-31.4%
O=C(COC(=O)C12CC3CC(CC(Br)(C3)C1)C2)NCc1ccco1,.,3.4%,.,6.6%,.
CC(=O)Oc1ccc2c(c1OC(C)=O)OCC1(O)Cc3c(cc(OC(C)=O)c(OC(C)=O)c3OC(C)=O)C21 (stereo not given),.,.,-0.9,.,.
Cc1ccsc1/C=N\NC(=O)CC(=O)NCc1ccccc1,-0.7%,2.0%[57.1 µM],-36.2*,4.8%[57.1 µM],4.2%
COC(=O)[C@@H](NC(=O)N1CCc2nc(-c3ccc(OC)cc3C)c3c(c2C1)CO[C@@H](c1ccccc1)C3)C(C)C,.,.,-0.2,.,.
CC1=CC(C)(C)Nc2ccc(OC(=O)CN3C(=O)c4cccc5cccc(c45)C3=O)cc21,1.1%,8.5%,-53.9*,8.91µM*,?
Cc1cc2ccccn2c1C(=O)c1ccc([N+](=O)[O-])o1,-0.3%,7.3%[57.1 µM],-1.3,11.2µM*,-22.7%
O=C(O)c1cccc(N2C(=O)c3ccc4c5c(ccc(c35)C2=O)C(=O)N(c2cccc(C(=O)O)c2)C4=O)c1,-4.1%,-15.3%,-21.0,9.7%,-17.3%
O=c1c(Cl)c(NCCCO)cnn1-c1nc2ccccc2[nH]1,0.2%,-2.1%,1.5,3.55µM*,-19.2%
O=C(Cc1ccccc1)Nc1sc2c(c1C(=O)Nc1ccc(Br)cc1)CCCC2,.,20.2%,.,34.8%,-19.1%
CC(=O)C(Sc1nccc(-c2cccs2)n1)C(C)=O,4.9%,-8.7%,-50.9*,19.5%[57.1 µM],1.5%
CC[C@H](C)[C@H](NC(=O)[C@H](C)NC(=O)[C@H](Cc1cnc[nH]1)NC(=O)[C@@H]1CCCN1C(=O)CNC(=O)[C@H](CC(C)C)NC(=O)[C@H](CC(C)C)NC(=O)[C@H](Cc1ccc(O)cc1)NC(=O)CNC(=O)[C@H](C)NC(=O)[C@H](CO)NC(=O)[C@H](CC(N)=O)NC(=O)[C@H](CC(C)C)NC(=O)[C@@H](NC(=O)[C@H](Cc1c[nH]c2ccccc12)NC(=O)CN)[C@@H](C)O)C(=O)O,.,.,0.2,.,.
CC(=O)Nc1ccn(C2OC(C(COC(C)=O)NC(=O)C(COCc3ccccc3)NC(=O)OC(C)(C)C)C(OC(C)=O)C2OC(C)=O)c(=O)n1 (stereo not given),.,-3.1%,-0.5,6.5%,.
Cc1noc(/C=C/c2ccco2)c1S(=O)(=O)N1CCC(C(=O)N2CCc3ccccc3C2)CC1,0.7%,-7.6%,2.8,50.1µM*,?
COc1cc(OC)c(OC)cc1/C=C/c1nccc2ccccc12,.,-7.6%,.,-24.7%,.
O=C(O)Cc1coc2ccc3ccccc3c12,-0.4%,4.1%,0.3,-2.6%,-17.1%
CCN(Cc1ccccc1)C(=O)CS(=O)(=O)c1ccccc1,8.9%,3.7%,2.8,11.0%,-7.3%
O=C(CC(Nc1ccc(F)cc1)C(=O)O)c1ccccc1 (stereo not given),-0.5%,-0.5%,-2.8,14.1µM*,-18.2%
O=C(/C=C/c1ccco1)Nc1nc(-c2ccccn2)cs1,5.2%,9.1%[0.0914 µM],-2.9,14.1µM*,-5.1%
SMILES,GALK inh,TrxR1 substrate,FBPA coupling cs,rTrxR1 inhibitor,USP1 inh
O=C(CN1CCN(C(=O)c2ccco2)CC1)NCc1ccc(Cl)cc1,-2.4%,10.0%,.,14.1µM*,7.2%
CN1CCO/C1=C(\C(Cl)=C(Cl)Cl)[N+](=O)[O-],0.1%,8.5%,-0.7,-42.1%,0.3%
CC1(C)CC(=O)C(C(C2=C(O)CC(C)(C)CC2=O)c2ccc([N+](=O)[O-])cc2)C(=O)C1 (stereo not given),-1.1%,-8.0%,-7.9,?,-7.2%
COC(=O)c1c(C)nc2ccccc2c1C(=O)O,-1.4%,-10.1%,-3.8,-6.6%,-6.7%
COC(=O)CSc1nc2c(c(-c3ccc(C)o3)c1C#N)CCCC2,-5.5%,27.3%,6.1,6.2%,-25.6%
N#C/C(=C\c1cc(Br)ccc1F)C(=O)NC1CC1,0.2%,-1.5%,.,20µM*,-27.5%
CC(C)CSC1=NSC2=NC(=O)/C(=C\c3coc4ccccc4c3=O)C(=N)N12,-24.7%,2.9%,7.7,?,4.47µM*
COC(=O)NCC12CC3CC(C1)CC(CNC(=O)OC)(C3)C2,5.9%,4.8%,0.7,35.5µM*,2.7%
O=C(c1cccs1)[C@@H]1[C@@H]2C(=O)N(Cc3ccc4c(c3)OCO4)C(=O)[C@@H]2C2c3ccccc3C=CN21 (stereo not given in full),-4.4%,.,-37.7*,.,.
CC(C)(C)c1ccc(Cn2cnc3c(cnn3C(C)(C)C)c2=O)cc1,.,-1.3%,.,13.3%,.
CCOC(=O)N1CCN(c2ccc([N+](=O)[O-])cc2)CC1,2.0%,-5.9%,-3.1,-12.3%,-12.5%
Cc1ccc(N2C(=O)CC(Nc3ccc(Cl)c(S(=O)(=O)N(C)C)c3)C2=O)c(C)c1 (stereo not given),0.4%,5.3%,-0.1,50.1µM*,-13.7%
CCn1c(=S)ccc2ccc(OC)cc21,-0.8%,6.8%,2.2,11.5%,-11.4%
Nc1nc(NCc2ccc(F)cc2)c2[nH]cnc2n1,.,1.5%,.,12.8%,.
CCC(C)(C)n1nnnc1C(C(C)C)N(CCN1CCOCC1)Cc1cc2cccc(C)c2[nH]c1=O (stereo not given),-3.6%,5.2%,-0.9,?,-14.8%
Cc1ccsc1/C=N/NC(=S)NCc1ccccc1,-1.7%,2.0%[57.1 µM],1.5,5.0%[57.1 µM],-20.3%
O=c1oc2ccc(Br)cc2cc1-c1nc2c(s1)CCc1ccccc1-2,.,6.4%,.,1.2%,.
NC(=O)N1c2ccccc2CC(=O)c2ccccc21,-1.7%,1.8%,-32.4*!,10.2%,-25.2%
Cc1cccc(Cn2ncc(Cl)c(Cl)c2=O)c1,1.6%,-7.2%,2.6,50.1µM*,3.3%
Clc1ccc(-c2csc3ncnc(Sc4nnnn4-c4ccccc4)c23)cc1,.,-6.4%[0.0914 µM],.,3.7%[0.0914 µM],.
Cc1ccc(-n2c(C)cc(C(=O)CSc3nncs3)c2C)cc1,0.7%,-3.4%,-32.7*,-22.0%,-1.7%
O=C(CCN1CCN(c2ccc([N+](=O)[O-])cc2)CC1)c1ccc(Cl)cc1,.,-8.9%,-3.4,7.08µM*,-25.3%
COc1ccc(C(=O)NC(=S)Nc2ccc(S(=O)(=O)Nc3cc(OC)nc(OC)n3)cc2)cc1,5.6%,-2.7%,3.7,56.2µM*,-0.4%

# Screening data: PubChem, National Center for Advancing Translational Sciences (NCATS)
